potentiation, less the hit threshold and activity over 3SD threshold data for 32 compounds are collected here from PubChem BioAssay.

Some of the results follow. Calls of active or inactive are those of the source.

The target in one experiment is Potassium voltage-gated channel subfamily KQT member 2 (Rattus norvegicus) (UniProt O88943). Nature of the experiment: KCNQ2 potassium channel activity enhancers – cell-based, CHO, FluxOR thallium flux, duplicate, confirmation (AID 2287).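 Also: peak minus minimum thallium fluorescence divided by baseline after K/Tl stimulus; 0% = vehicle mean plus 3 SD and 100% = vehicle minus unstimulated blank difference.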 Particulars: CHO-KCNQ2 cells, FluxOR thallium flux fluorescence; at 10 µM; active compounds read high.
Chain of Potassium voltage-gated channel subfamily KQT member 2 (Rattus norvegicus) (O88943 whole entry, looked up): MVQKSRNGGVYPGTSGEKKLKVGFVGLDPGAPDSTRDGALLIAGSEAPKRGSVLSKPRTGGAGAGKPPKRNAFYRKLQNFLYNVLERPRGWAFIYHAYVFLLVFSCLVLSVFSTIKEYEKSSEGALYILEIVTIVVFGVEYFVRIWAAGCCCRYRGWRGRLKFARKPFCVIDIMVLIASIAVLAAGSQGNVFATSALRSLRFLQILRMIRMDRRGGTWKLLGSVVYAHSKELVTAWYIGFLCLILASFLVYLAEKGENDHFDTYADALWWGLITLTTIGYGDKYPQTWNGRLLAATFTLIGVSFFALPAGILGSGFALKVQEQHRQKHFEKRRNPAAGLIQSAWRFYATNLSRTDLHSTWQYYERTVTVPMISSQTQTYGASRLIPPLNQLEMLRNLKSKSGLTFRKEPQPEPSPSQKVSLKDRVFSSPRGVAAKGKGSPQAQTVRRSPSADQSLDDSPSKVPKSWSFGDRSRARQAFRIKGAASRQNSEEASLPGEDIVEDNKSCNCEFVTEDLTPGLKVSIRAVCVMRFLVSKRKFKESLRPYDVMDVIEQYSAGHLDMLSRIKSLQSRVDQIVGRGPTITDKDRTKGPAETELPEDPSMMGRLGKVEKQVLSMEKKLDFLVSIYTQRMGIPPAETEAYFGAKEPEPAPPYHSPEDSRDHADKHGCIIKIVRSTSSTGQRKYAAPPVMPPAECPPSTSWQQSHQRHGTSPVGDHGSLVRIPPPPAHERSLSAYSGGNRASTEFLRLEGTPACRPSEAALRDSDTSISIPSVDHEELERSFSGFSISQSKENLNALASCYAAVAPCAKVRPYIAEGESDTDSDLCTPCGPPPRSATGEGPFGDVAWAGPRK
In the case of `CCCCNC(=O)Nc1c(C)cc(SC#N)cc1C`, the potentiation, less the hit threshold is 19.5% (active).
For the compound `C/C(=N\NC(=O)c1ccoc1C)c1ccccc1O`, the potentiation, less the hit threshold is 52.9% (active).
On the same count and under the same terms, as for `CCN(CC(=O)NC(=O)NCc1ccccc1)Cc1nc2ccccc2c(=O)[nH]1`, the figure is -3% (inactive); as for `CCc1ccc(NC(=O)C(=O)NNC(=O)c2cccs2)cc1`, 26.8% (active); as for `N#Cc1c(-c2ccccc2)nc(SCc2cccc(C(F)(F)F)c2)[nH]c1=O`, 6% (active).
With `Cc1ccc(/C=N/NC(=O)c2cc3ccccc3cc2O)o1`, the potentiation, less the hit threshold is 69% (active).
Same read-out and setting: next, `COc1ccc(NC(=O)/C(Cl)=C(/Cl)S(=O)Cc2ccc(C)cc2)cn1` (centres undefined): 0.8% (active); `FC(F)(F)c1cccc(NC(=S)Nc2cccc(Cl)c2)c1`: -4.8% (inactive); `S=C(NCc1ccc(Cl)cc1)NC12CC3CC(CC(C3)C1)C2`: 9% (active).
Still for that read-out and setting: as for `O=C(NNC1=C(C(=O)C(F)(F)F)CCC1)c1ccncc1`, the figure is 1.3% (active).
For the compound `CC(C)(C)C1CCC(C(=O)NCC(c2cccs2)N2CCOCC2)CC1` (centres undefined), the potentiation, less the hit threshold was 13.3% (active).
Same read-out and setting: as for `CCn1c(=S)[nH]c2sc3c(c2c1=O)CCCCC3`, the figure is 43.5% (active).
On the same count and under the same terms, as for `Cc1[nH]n(-c2cccc(Cl)c2)c(=O)c1/C=N/n1c(C)nc2ccccc2c1=O`, the figure is 1.8% (active); as for `CCn1c2ccccc2c2cc(NC(=O)CNC)ccc21`, 1.9% (active); as for `Cc1ccc(-n2nc3c(c2NC(=O)CCC2CCCCC2)CS(=O)C3)cc1` (centres undefined), 27.6% (active).
The same measure, in the same setting: as for `O=C(Nc1ccc(Oc2ccccc2)cc1)c1ccco1`, the figure is 37.7% (active); as for `Cc1cccc(NC(=O)CSC(N)=O)c1C`, 56.1% (active).
`Cc1cccc(NC(=S)NC(=O)c2ccc(Br)o2)c1`: the potentiation, less the hit threshold is 35.5% (active).
As for `CCn1c(O)c(N=NC2=NC(=O)CS2)c2cc(C)ccc21`, the potentiation, less the hit threshold was 0.3% (active).
The same measure, in the same setting: as for `CC1=C/C(=N\OS(=O)(=O)c2ccccc2)C=CC1=O`, the figure is 0.8% (active); as for `CSc1nnc(NC(=O)c2nc(S(=O)(=O)Cc3ccc(C)cc3)ncc2Cl)s1`, 67.6% (active).
Same read-out and setting: as for `Oc1c(Cl)cc(Cl)cc1/C=N/c1ncn[nH]1`, the figure is 37.8% (active); as for `COc1cccc(NC(=O)C2C(c3ccccc3)C2(Cl)Cl)c1` (centres undefined), 7% (active); as for `CCC1(C)Cc2c(sc3[nH]c(=S)n(Cc4ccccc4)c(=O)c23)CO1` (centres undefined), 66% (active).
For `O=C(NCc1ccc2c(c1)OCO2)c1ccc(Cl)s1`, the potentiation, less the hit threshold is 16.7% (active).
On the same count and under the same terms, next, `CCOC(=O)c1c(NC(=S)NC)sc2c1CCCC2`: 16.6% (active).
Same read-out and setting: as for `CC(NC(=O)Nc1ccccc1)c1ccccc1` (centres undefined), the figure is 22.8% (active); as for `CC(NC(=O)Nc1cccc([N+](=O)[O-])c1)c1ccc2c(c1)OCO2` (centres undefined), 30.7% (active).
Still for that read-out and setting: next, `Cc1ccc(NC(=O)C2CC2c2ccccc2)cc1` (centres undefined): 26.2% (active).
Regarding `CS(=O)(=O)c1sc(C(=O)NC(=S)Nc2ccc(OC(F)(F)F)cc2)c2c1C=CCC2`, the potentiation, less the hit threshold is -3.3% (inactive).
On the same count and under the same terms, as for `CCOC(=O)c1sc(=S)n2c1[nH]c(=O)c1ccc(C(=O)OC)cc12`, the figure is 26.7% (active); as for `CCC1(C)Cc2c(sc3nnn(CC(=O)Nc4ccc(Cl)cc4)c(=O)c23)CO1` (centres undefined), 2.2% (active).

In a further experiment the target is Inward rectifier potassium channel 2 (Mus musculus) (UniProt P35561). Nature of the experiment: PubChem AID 2345.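 Also: 0% = vehicle mean plus 3 SD and 100% = vehicle minus no-stimulus blank window.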 Particulars: HEK293 Kir2.1, FluxOR thallium flux fluorescence; at 10 µM; active compounds read high.
Chain of Inward rectifier potassium channel 2 (Mus musculus) (P35561 whole entry, looked up): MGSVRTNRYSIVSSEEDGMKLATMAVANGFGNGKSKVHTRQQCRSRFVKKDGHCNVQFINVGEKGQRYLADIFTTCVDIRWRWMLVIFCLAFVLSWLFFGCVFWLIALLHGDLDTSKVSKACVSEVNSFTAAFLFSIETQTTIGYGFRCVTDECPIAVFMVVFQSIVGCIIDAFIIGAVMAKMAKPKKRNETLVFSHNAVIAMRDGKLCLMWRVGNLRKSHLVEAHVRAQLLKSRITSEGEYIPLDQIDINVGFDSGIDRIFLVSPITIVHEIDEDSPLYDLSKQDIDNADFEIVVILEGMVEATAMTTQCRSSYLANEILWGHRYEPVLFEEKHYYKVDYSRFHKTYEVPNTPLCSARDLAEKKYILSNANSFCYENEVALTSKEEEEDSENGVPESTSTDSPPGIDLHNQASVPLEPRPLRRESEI
For the compound `CCCCNC(=O)Nc1c(C)cc(SC#N)cc1C`, the activity over 3SD threshold is -33.2% (inactive).
In the case of `C/C(=N\NC(=O)c1ccoc1C)c1ccccc1O`, the activity over 3SD threshold was -16.7% (inactive).
As to `CCN(CC(=O)NC(=O)NCc1ccccc1)Cc1nc2ccccc2c(=O)[nH]1`, the activity over 3SD threshold was -39% (inactive).
Same read-out and setting: as for `CCc1ccc(NC(=O)C(=O)NNC(=O)c2cccs2)cc1`, the figure is -22.9% (inactive); as for `N#Cc1c(-c2ccccc2)nc(SCc2cccc(C(F)(F)F)c2)[nH]c1=O`, -39.2% (inactive); as for `Cc1ccc(/C=N/NC(=O)c2cc3ccccc3cc2O)o1`, -20.1% (inactive).
On the same count and under the same terms, as for `COc1ccc(NC(=O)/C(Cl)=C(/Cl)S(=O)Cc2ccc(C)cc2)cn1` (centres undefined), the figure is -44.7% (inactive).
Still for that read-out and setting: as for `FC(F)(F)c1cccc(NC(=S)Nc2cccc(Cl)c2)c1`, the figure is -40.2% (inactive); as for `S=C(NCc1ccc(Cl)cc1)NC12CC3CC(CC(C3)C1)C2`, -9.25% (inactive).
With `O=C(NNC1=C(C(=O)C(F)(F)F)CCC1)c1ccncc1`, the activity over 3SD threshold is -36.3% (inactive).
On the same count and under the same terms, as for `CC(C)(C)C1CCC(C(=O)NCC(c2cccs2)N2CCOCC2)CC1` (centres undefined), the figure is -57.7% (inactive); as for `CCn1c(=S)[nH]c2sc3c(c2c1=O)CCCCC3`, -16.8% (inactive); as for `Cc1[nH]n(-c2cccc(Cl)c2)c(=O)c1/C=N/n1c(C)nc2ccccc2c1=O`, -35.9% (inactive).
The same measure, in the same setting: next, `CCn1c2ccccc2c2cc(NC(=O)CNC)ccc21`: -90% (inactive).
Same read-out and setting: next, `Cc1ccc(-n2nc3c(c2NC(=O)CCC2CCCCC2)CS(=O)C3)cc1` (centres undefined): -35.2% (inactive).
On to `O=C(Nc1ccc(Oc2ccccc2)cc1)c1ccco1`, for which the activity over 3SD threshold was -25.3% (inactive).
On the same count and under the same terms, as for `Cc1cccc(NC(=O)CSC(N)=O)c1C`, the figure is -46.1% (inactive).
On to `Cc1cccc(NC(=S)NC(=O)c2ccc(Br)o2)c1`, for which the activity over 3SD threshold is -35.5% (inactive).
Regarding `CCn1c(O)c(N=NC2=NC(=O)CS2)c2cc(C)ccc21`, the activity over 3SD threshold was -27.4% (inactive).
Still for that read-out and setting: next, `CC1=C/C(=N\OS(=O)(=O)c2ccccc2)C=CC1=O`: -51.4% (inactive); `CSc1nnc(NC(=O)c2nc(S(=O)(=O)Cc3ccc(C)cc3)ncc2Cl)s1`: -50.4% (inactive).
For the compound `Oc1c(Cl)cc(Cl)cc1/C=N/c1ncn[nH]1`, the activity over 3SD threshold was -28.1% (inactive).
In the case of `COc1cccc(NC(=O)C2C(c3ccccc3)C2(Cl)Cl)c1` (centres undefined), the activity over 3SD threshold was -29.8% (inactive).
Still for that read-out and setting: next, `CCC1(C)Cc2c(sc3[nH]c(=S)n(Cc4ccccc4)c(=O)c23)CO1` (centres undefined): 10.5% (active); `O=C(NCc1ccc2c(c1)OCO2)c1ccc(Cl)s1`: -17.6% (inactive); `CCOC(=O)c1c(NC(=S)NC)sc2c1CCCC2`: -37.6% (inactive).
For the compound `CC(NC(=O)Nc1ccccc1)c1ccccc1` (centres undefined), the activity over 3SD threshold is -35.8% (inactive).
On the same count and under the same terms, as for `CC(NC(=O)Nc1cccc([N+](=O)[O-])c1)c1ccc2c(c1)OCO2` (centres undefined), the figure is -29.4% (inactive).
Turning to `Cc1ccc(NC(=O)C2CC2c2ccccc2)cc1` (centres undefined), the activity over 3SD threshold was -35.9% (inactive).
Same read-out and setting: as for `CS(=O)(=O)c1sc(C(=O)NC(=S)Nc2ccc(OC(F)(F)F)cc2)c2c1C=CCC2`, the figure is -36.7% (inactive); as for `CCOC(=O)c1sc(=S)n2c1[nH]c(=O)c1ccc(C(=O)OC)cc12`, -43.9% (inactive); as for `CCC1(C)Cc2c(sc3nnn(CC(=O)Nc4ccc(Cl)cc4)c(=O)c23)CO1` (centres undefined), -36.4% (inactive).
